About 14,000 (4.5%) of roughly 310,000 compounds showed an effect of 50% or more. The effect is printed as a negative number. The entries come from a sample that favours strong results as a whole.
target: human ether-à-go-go-related gene (hERG) potassium channel (human, UniProt Q12809); experiment: primary screen, population patch clamp on CHO cells stably expressing hERG; higher = less effect of the substance
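Note: peak tail current of the secondary pulse compared with the same well before compound.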

human ether-à-go-go-related gene (hERG) potassium channel, sequence (Q12809 whole entry, looked up): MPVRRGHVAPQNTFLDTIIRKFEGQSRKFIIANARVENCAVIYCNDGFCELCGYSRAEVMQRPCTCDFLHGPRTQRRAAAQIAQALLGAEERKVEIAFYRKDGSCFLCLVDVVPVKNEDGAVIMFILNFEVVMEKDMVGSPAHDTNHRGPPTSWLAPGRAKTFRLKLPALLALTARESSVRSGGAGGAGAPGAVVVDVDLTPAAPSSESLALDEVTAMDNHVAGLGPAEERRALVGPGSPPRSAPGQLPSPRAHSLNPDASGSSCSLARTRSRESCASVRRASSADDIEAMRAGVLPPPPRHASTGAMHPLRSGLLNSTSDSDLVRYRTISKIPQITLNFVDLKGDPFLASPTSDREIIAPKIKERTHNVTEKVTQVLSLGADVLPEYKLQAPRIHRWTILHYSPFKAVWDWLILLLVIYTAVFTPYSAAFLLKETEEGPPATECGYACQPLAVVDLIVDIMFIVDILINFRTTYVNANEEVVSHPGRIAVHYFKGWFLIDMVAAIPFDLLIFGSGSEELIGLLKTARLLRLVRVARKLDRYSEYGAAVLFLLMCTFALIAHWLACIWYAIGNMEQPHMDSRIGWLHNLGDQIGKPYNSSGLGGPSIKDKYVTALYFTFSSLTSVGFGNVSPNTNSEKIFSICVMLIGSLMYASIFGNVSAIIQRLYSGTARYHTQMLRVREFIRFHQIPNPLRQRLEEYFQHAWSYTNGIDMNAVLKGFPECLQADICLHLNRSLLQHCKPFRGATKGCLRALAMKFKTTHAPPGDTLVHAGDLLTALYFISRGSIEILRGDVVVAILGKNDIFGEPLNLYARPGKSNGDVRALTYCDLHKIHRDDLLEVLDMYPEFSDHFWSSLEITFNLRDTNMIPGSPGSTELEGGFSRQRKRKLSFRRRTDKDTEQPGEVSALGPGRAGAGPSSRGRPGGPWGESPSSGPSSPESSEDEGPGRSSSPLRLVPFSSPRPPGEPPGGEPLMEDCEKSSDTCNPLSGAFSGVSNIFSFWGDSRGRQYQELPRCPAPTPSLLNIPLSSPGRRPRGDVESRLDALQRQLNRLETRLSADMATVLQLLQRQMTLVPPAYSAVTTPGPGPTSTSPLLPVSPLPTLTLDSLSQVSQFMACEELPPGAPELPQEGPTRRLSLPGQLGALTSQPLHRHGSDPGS

SMILES | hERG current change (%, negative = inhibition) at 10uM [%]
Cc1nnc(NC(=O)CCSc2ccccc2)s1 | 1.73
Cc1ccc(S(=O)(=O)N2C(=O)CCC2C(=O)Nc2ccc3c(c2)OCCO3)cc1 (stereo not drawn) | 10.6
O=C1NC(=S)N/C1=C/c1cc([N+](=O)[O-])ccc1O | 12.8
Cc1ccc(C(=O)OCC(=O)Nc2ccc3[nH]c(=O)[nH]c3c2)cc1S(=O)(=O)N1CCOCC1 | 4.19
O=C(Nc1cccc(Cl)c1)OC1CCCCc2cccnc21 (stereo not drawn) | 4.75
CCc1ccc2nc(N(CCCN(C)C)C(=O)c3ccc(S(=O)(=O)N4CCCC4)cc3)sc2c1.Cl | -67.7
CC(C)(C)OC(=O)NCCCCCNC(=O)c1[nH]cnc1C(=O)Nc1ccc(Cl)cc1 | -6.26
CCC1=Nc2ccc(Br)cc2C(c2ccccc2)N1CC(=O)OC (stereo not drawn) | -59.1
O=C(Nc1ccc(N2CCN(C(=O)c3cccs3)CC2)cc1)c1ccc([N+](=O)[O-])o1 | -25.5
CCN(CC)c1ncnc2c1[nH]c1ccccc12 | -21.8
CCOc1ncccc1C(=O)Nc1cccc(-c2nnc3n2CCCCC3)c1 | -19.6
O=C(Nc1nc2ccc(S(=O)(=O)N3CCCC3)cc2s1)C1CCCCC1 | 4.81
CCOCCCNCc1cn(-c2ccc(F)cc2F)nc1-c1ccccc1C | -48
Cc1cc(C)c(S(=O)(=O)c2cc(F)ccc2C)c(=O)[nH]1 | 18.1
CC(C)CC(=O)C(=O)[O-].[Na+] | -0.864
O=C(c1cccc(F)c1)N1CCC(c2nc3ccccc3s2)CC1 | -49.9
COC(=O)CSc1ccc2nnc(CCNS(=O)(=O)c3ccccc3)n2n1 | 24.3
Cn1ccs/c1=N\S(=O)(=O)c1ccc(C(C)(C)C)cc1 | -11.5
CC(C)C[C@H](CO)Nc1nc(N(C)c2cccc(Cl)c2)c2ncn(C(C)C)c2n1 | -7.87
CCN(CC)c1ccc(S(=O)(=O)N2CCOCC2)cc1NC(=O)COC(=O)COc1ccccc1C | 12.7
CCN1CCN(C2CCCCC2NS(=O)(=O)c2ccc(Cl)cc2)CC1 (stereo not drawn) | -61.8
COC(=O)CCC(=O)OC1(C)C(=O)C=C2C=C(C3CC3)N(C(CO)CO)C=C2C1=O (stereo not drawn) | 5.72

SMILES | hERG current change (%, negative = inhibition) at 10uM [%]
c1ccc(-c2ncc(CN3CCN(c4ccccn4)CC3)[nH]2)cc1 | -14.1
COc1ccc(CN(CC(=O)NCc2ccc(F)cc2)C(=O)c2csnn2)cc1 | -58.5
COc1ccc2cc(C(c3nnnn3C3CCCCC3)N3CCCCCC3)c3nnnn3c2c1 (stereo not drawn) | 4.6
Cl.O.O=C(c1ccc(F)cc1)C1CCN(CCn2c(=S)[nH]c3ccccc3c2=O)CC1 | -68.9
COc1ccc(C(=O)NC2CC2)cc1OC1CCN(Cc2cnn(C)c2C)CC1 | -27.2
Cc1ccc(S(=O)(=O)N2CCN(c3ccccc3)CC2)cc1 | 13
COc1ccc(C(=O)N/C(=C/c2cccnc2)C(=O)NCc2ccco2)cc1OC | 9.12
Cc1oc(-c2ccccc2F)nc1CS(=O)(=O)CC(=O)NCc1ccco1 | -27.3
CCOC(=O)c1c(C)nc(-c2ccccc2)nc1N | 7.25
CCOc1ccc(C(=O)Nc2cccc(-c3ccc4nncn4n3)c2)cc1 | 12.5
CCOC(=O)CSc1nc2cc(C(=O)NCC3CCCO3)ccc2c(=O)n1Cc1ccco1 (stereo not drawn) | -39.3
CC(C)C[C@H]1C(=O)N2CCC[C@H]2[C@]2(O)O[C@](NC(=O)C3C=C4c5cccc6[nH]c(Br)c(c56)C[C@H]4N(C)C3)(C(C)C)C(=O)N12.CS(=O)(=O)O (stereo partly drawn) | 20.4
Cl.Fc1ccc(C(OCCN2CCCC2)c2ccc(F)cc2)cc1 | -71.3
CCOC(=O)c1c(NC(=S)Nc2ccc(Cl)cc2)sc2c1CCN(C)C2 | -74.2
O=S(=O)(c1ccc(OC(F)(F)F)cc1)N1CCC(O)(c2cccc(C(F)(F)F)c2)CC1 | -4.35
Cc1ccccc1-n1c(SC(C)C(N)=O)nnc1-c1cccnc1 (stereo not drawn) | -6.92
Cc1ccc(NC(=O)CSCC(=O)N2CCN(c3cccc(C(F)(F)F)c3)CC2)cc1 | -13
COc1ccc(/C=N/NC(=O)c2ccncc2)cc1CN1CCN(c2ccc(F)cc2)CC1 | -77
C/C(CC(=O)Nc1ccc(Cl)c(C(F)(F)F)c1)=N\NC(=O)c1cnccn1 | -25.8
COC(=O)C(C)N(c1ccc(C)cc1)S(=O)(=O)c1c(C)[nH]c(=O)[nH]c1=O (stereo not drawn) | 1.72
O=C(CSc1nc2ccccc2c(=O)n1Cc1ccccc1)NCc1ccco1 | -39.6
Cn1c(CNC(=O)c2ccc(Cl)cc2)nnc1SCC(=O)N1CCOCC1 | 15.4

SMILES | hERG current change (%, negative = inhibition) at 10uM [%]
CC(=O)N=c1c(C#N)cc2c(=O)n3cccc(C)c3nc2n1Cc1ccco1 | -35.3
CCN(CC)CCNC(=O)c1cc(Sc2nnc(C)s2)nc2ccccc12 | -45.3
Cn1cc(CN2CCCC(C(=O)c3nccn3C)C2)c(-c2cccc(Cl)c2)n1 (stereo not drawn) | -31.1
Cc1nonc1OCCN1CCN(c2ccc([N+](=O)[O-])cc2)CC1 | -98.3
Cc1cc(C)c2c(=O)[nH]c(SCC(=O)Nc3ccc(N(C)C)cc3)nc2n1 | -2.77
O=C(OC1CCOC1=O)c1ccc(CO)cc1 (stereo not drawn) | 27.4
Cc1ccc2c(c1)N(C(=O)CCC(=O)NC1CCCCCC1)CC(C)O2 (stereo not drawn) | -18.5
Cn1c(-c2ccccc2)cnc1SCC(=O)N1CCCc2ccccc21 | -27.9
CCOC(=O)c1ccc(S(=O)(=O)NC2CCCCCCC2)n1C | -12.4
COc1ccccc1NC(=S)NNC(=O)c1c(Cl)c(C)nn1C | 32.8
COc1ccc(CCNC(=O)c2cc3c(=O)n4ccccc4nc3n(C3CCCCC3)c2=N)cc1OC | -76.6
CCC1CCCCN1S(=O)(=O)c1ccc(C(=O)N(CCCN(C)C)c2nc3cc4c(cc3s2)OCO4)cc1.Cl (stereo not drawn) | -56
O=C(CN1C(=O)C2C3c4ccccc4C(c4ccccc43)C2C1=O)Nc1cccc(C(=O)O)c1 (stereo not drawn) | -10.3
CN(CC(=O)Nc1ccccc1Br)C(=O)CN1CCN(c2ccccc2Cl)CC1 | -29.6
COc1ccc([N+](=O)[O-])cc1N(CC(O)CN1CCCC1)S(=O)(=O)c1ccc(C)cc1 (stereo not drawn) | -2.85
Cc1c(Cc2ccccc2)c(=O)oc2c(C)c(OCc3nn[nH]n3)ccc12 | 11.3
N#Cc1ccccc1/C=N/Nc1nc(-c2ccccc2)c2cc(Br)ccc2n1 | -67.4
O=S(=O)(/C=C/c1cccc(Br)c1)N1CCOCC1 | -6.85
CC1CC(C)CN(C(=O)c2ccc(-c3ccc([N+](=O)[O-])cc3)o2)C1 (stereo not drawn) | -69.1
O=C(CN1CCOCC1)Nc1ccc(Cl)cc1 | -1.12
O=C1CN(c2ccc(Cl)cc2)C2(CCCCC2)S1 | 4.49
CCOc1ccc(CN2CCCC(CO)(Cc3ccc(F)cc3)C2)cc1 (stereo not drawn) | -62

SMILES | hERG current change (%, negative = inhibition) at 10uM [%]
CCn1nnc(NC(=O)c2ccc(-c3ccc(Cl)cc3)o2)n1 | -53.5
CCO/C=C1/C(=O)N(CC)c2ccccc21 | -8.33
CN(CCOc1ccccc1)C(=O)c1cc([N+](=O)[O-])cc([N+](=O)[O-])c1 | -56.9
COP(=O)(OC)C(Nc1ccccc1)c1ccccc1 (stereo not drawn) | 11.4
CCN(CC)S(=O)(=O)N1CCC(C(=O)NC2CCCc3ccccc32)CC1 (stereo not drawn) | -8
CN(c1ccc(Cl)cc1)c1cc(=O)n(C)c2ccccc12 | -51.8
CCc1cccc(NS(=O)(=O)c2c(C)nc3scc(C)n3c2=O)c1 | 9.84
O=C(CCSc1ccc(Cl)cc1)N1CCN(c2ncccn2)CC1 | -60.6
CSCCCN1CCCC(CO)(Cc2ccc(F)cc2)C1 (stereo not drawn) | -30.1
CCOc1ccc(NC(=O)N2CCC(C(=O)c3ccc(F)cc3)CC2)cc1 | -20.8
O=C(NCCc1ccccc1)/C(=C\c1ccc([N+](=O)[O-])cc1)NC(=O)c1ccc(Br)cc1 | -37.8
CC1=CC(C)(C)Nc2ccc(OC(=O)CN3C(=O)c4ccccc4C3=O)cc21 | 15
O=[N+]([O-])c1ccccc1C1Nc2cccc3cccc(c23)N1 | 11.8
C/C=C/C(=O)N1c2ccccc2C(C)=CC1(C)C | 3.41
CCCCC(=O)N/N=C/c1ccc(-c2ccc([N+](=O)[O-])cc2)o1 | -21.9
Clc1cccc(CSc2nnc(-c3cccnc3)n2Cc2ccco2)c1 | -74.3
CCn1c(CSc2ncn[nH]2)nc2cc(C(=O)O)ccc21 | -4.97
COc1cccc(CNCCc2c[nH]c3ccccc23)c1OCc1ccccc1.Cl | -47
COc1ccccc1OCCNC(=O)C(=O)c1c[nH]c2ccccc12 | 5.02
Fc1ccc(-c2nn(-c3ccccc3)cc2CNCc2ccccc2)cc1 | 1.75
CC1(C)Cc2nc3oc4c(N(CCO)Cc5ccccc5)ncnc4c3cc2CO1 | -65.6

From paper PMC4336329 (PLoS ONE, 2015)
